Only some compounds are listed: those with a hit (about 19% of all), similar ones and a draw of the others.
HT1080 IDH1KD tx: qHTS for induction of synthetic lethality in tumor cells producing 2HG: qHTS for the HT-1080-IDH1KD cell line. hit rate 2% among 360,000. HT-1080 IDH1 knockdown viability, ATP luminescence, 48 h. AID 686971, 2013. Potency, µM (titrated, usually from 46.1 µM), hits mostly cytotoxic
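Using the IDH1-knockdown HT-1080 line run in the same batch and compound series as the NT line, viability after 48 h at 37 °C was determined by CellTiter-Glo luminescence and expressed as % activity.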
TDP1 cell CPT: qHTS for Inhibitors of human tyrosyl-DNA phosphodiesterase 1 (TDP1): qHTS in cells in presence of CPT; chicken DT40 Tdp1-/-;hTDP1 cells + 20 nM CPT, ATP luminescence, 48 h; hit rate 12% among 420,000; Potency, µM (series often up to 46.2 µM), most hits filed as inhibitors; also: nearly all actives have a fitted effect of over 55% in size
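Chicken DT40 Tdp1-/- cells complemented with human TDP1, 400 cells/well, exposed to compounds plus 20 nM camptothecin for at least 48 h at 37 C; viability read as ATP content by CellTiter-Glo luminescence.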
TDP1 cell noCPT: qHTS for Inhibitors of human tyrosyl-DNA phosphodiesterase 1 (TDP1): qHTS in cells in absence of CPT; hit rate 15% among 420,000; DT40 Tdp1-/- hTDP1 cells, no CPT, ATP luminescence, 48 h; Potency, µM (series often up to 46.2 µM), most hits filed as inhibitors; also: nearly all actives have a fitted effect of over 55% in size
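Readout: luminescence from CellTiter-Glo after 30 min in the dark at RT. Cells: DT40 Tdp1-/- with stable hTDP1, 400/well. Exposure: compounds alone, ≥48 hr, 37 °C.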
HT1080NT lethal: qHTS for induction of synthetic lethality in tumor cells producing 2HG: qHTS for the HT-1080-NT fibrosarcoma cell line | HT-1080-NT fibrosarcoma viability, CellTiter-Glo ATP luminescence, 48 h | Potency, µM (titrated, usually from 46.1 µM), hits mostly cytotoxic | hit rate 1.6% among 360,000 | AID 686970, 2013;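 also: NT is the 2HG producing partner of a matched IDH1 knockdown line; nearly all actives have a fitted effect of over 55% in size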
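Fibrosarcoma NT cells, 750 per well in 5% FBS RPMI, were exposed to compound for 48 hours. Viability: CellTiter-Glo luminescence.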
IL1B secr inh: qHTS for Inhibitors of Inflammasome Signaling: IL-1-beta AlphaLISA Primary Screen. THP-1 LPS/ATP IL-1B secretion, AlphaLISA, 16 h; hits give low values. activity change, % at 57.5 µM. hit rate 4.7% among 360,000; in the data active = activity change below about -50%; inconclusive = mostly about -30% to -49%
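THP-1 cells pretreated 1 hr with compounds (up to 57.5 uM final), then stimulated with LPS (250 ng/mL final) plus ATP (1.25 mM final); secreted IL-1B measured by AlphaLISA after 16 hr, decreased signal indicating inhibition.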
Numbers stand for hits; i = inactive; ? = inconclusive; nt = no result given; [ ] = remark or other dose. Unless noted, calls follow the shape of the dose curve; as a rule, active = well fitted curve in the direction sought with a large enough effect; inconclusive = small, poorly fitted or top-dose-only effect, or another doubt; inactive = no such curve, though single readings can be large; an effect the other way counts as inactive or inconclusive.

SMILES	HT1080 IDH1KD tx	TDP1 cell CPT	TDP1 cell noCPT	HT1080NT lethal	IL1B secr inh
CCOc1ccccc1N=c1oc2cc(O)ccc2cc1C(=O)NCC1CCCO1 (stereo unspecified)	?	11µM	?	?	i
CC(C)Cc1ccc(-c2ccc3nccn3c2)cc1	?	?	18µM	?	i
CCOC(=O)c1[nH]c(C)c(C(=O)OCC(=O)N(Cc2ccccc2)C(C)C)c1C	i	?	15µM	i	?
CCOC(=O)CSc1ncnc2c1c(-c1ccccc1)cn2-c1ccc(OC)cc1	i	i	i	i	i
Cc1ccc(C)c(C(O)c2ncc(-c3ccccc3Cl)[nH]2)c1 (stereo unspecified)	i	?	i	i	?
CN1CCN(C(=O)c2cccc(-c3cnc4cnc(-c5ccccc5Oc5ccccc5)cn34)c2)CC1	23µM	18µM	13µM	?	-57
CC(C)[C@H]1C(=O)Nc2ccccc2N1C(=O)N[C@@H](Cc1ccccc1)C(=O)N[C@@H](C(=O)O)c1ccccc1	i	i	i	i	i
COc1cc(C2c3[nH]c4ccccc4c3CC3COC(=O)N32)cc(OC)c1O (stereo unspecified)	?	0.29µM	0.29µM	?	i
CC(O)(c1cccc(F)c1)c1nc(-c2ccc(S(C)(=O)=O)cc2)cs1 (stereo unspecified)	i	16µM	13µM	i	i
O=C(C1CCC(=O)N(C2CC2)C1)N1CCC(Oc2ccccc2F)CC1 (stereo unspecified)	i	i	i	i	i
CN1CCN(C(=O)c2ccc3c(c2)N(Cc2cccc(Cl)c2)C(=O)c2ccccc2S3=O)CC1 (stereo unspecified)	i	i	i	i	i
CCOc1ccc(NC(=O)COC(=O)CN2CCCCCC2=O)cc1	i	i	i	i	i
O=C1CC2(CCN(C(=O)COc3ccccc3F)CC2)Oc2ccccc21	i	i	?	i	i
O=C1C2C3C=CC(C3=C(c3ccccc3)c3ccccc3)C2C(=O)N1Cc1ccccc1 (stereo unspecified)	?	?	18.4µM	i	i
COc1ccc(C(=O)Nc2cc([N+](=O)[O-])ccc2N2CCN(C)CC2)cc1	i	11.2µM	?	i	i
CCC(Sc1nncn2c1cc1sccc12)C(=O)Nc1cccc(OC)c1 (stereo unspecified)	nt	?	23.1µM	nt	nt
Cc1cccc(C(=O)N[C@H]2CC[C@@H](n3cc(C(=O)N4CCCC4)nn3)CC2)c1	nt	i[9.04 µM]	i	nt	nt
Cc1nn(CC(=O)NC(C)c2ccccc2)c(=O)c2ccccc12 (stereo unspecified)	i	i	i	i	i
O=C(NCc1cccs1)C1CCC(=O)N(Cc2cccc(C(F)(F)F)c2)C1 (stereo unspecified)	i	i	?	i	i
CCc1ccc(S(=O)(=O)/N=C2\C=C(Nc3ccc(C(=O)O)cc3)C(=O)c3ccccc32)cc1	18µM	18µM	23µM	16µM	-99
O=C(c1ccccn1)N1N=C2/C(=C/c3ccccc3)CCCC2C1c1ccccc1 (stereo unspecified)	i	?	?	i	i
NC(=O)c1ccsc1NC(=O)CSc1n[nH]c(N)n1	i	i	i	i	i
CC(Sc1nnnn1-c1cccc(F)c1)C(=O)NC1CCCC1 (stereo unspecified)	i	i	i	i	i
Nc1sccc1C(=O)NCCN1CCOCC1	i	i	i	i	i
COc1ccc(CCNC(=O)c2cc(S(=O)(=O)N3CCC4(CC3)OCCO4)ccc2F)cc1OC	i	?	23µM	i	i
SMILES	HT1080 IDH1KD tx	TDP1 cell CPT	TDP1 cell noCPT	HT1080NT lethal	IL1B secr inh
O=C(C[n+]1ccccc1Br)c1ccc(Cl)cc1	nt	?	14.1µM	nt	nt
O=C(C[C@@H]1C/C=C\C[C@@H](Cc2ccc(F)cc2)C(=O)OCCNC1=O)NCCO	i	i	i	i	i
COc1cc2c(cc1OC)CN(Cc1ccc(C)cc1)CC2	i	i	i	i	i
COC(=O)c1sccc1S(=O)(=O)N(CC(=O)Nc1ccccc1)c1ccccc1	nt	i	?	nt	nt
Cc1cc(C(=O)N/N=C/c2cccn2C)n[nH]1	i	i	i	i	i
CC(CC(=O)Nc1ccc2c(c1)c(=O)n(C)n2Cc1ccc(F)cc1)C(F)(F)F (stereo unspecified)	i	?	?	i	i
CCOC(=O)c1c(C)[nH]c(CCC(=O)Nc2ccc(Cl)cc2C)c1C	nt	i	?	nt	nt
Cc1cc2c(cc1S(=O)(=O)N1CCOCC1)NC(=O)CO2	i	i	i	i	i
COc1ccc(S(=O)(=O)N(C)CC(=O)Nc2cccc(C(C)=O)c2)cc1	i	?	i	i	i
CCC[N+](C)(C)c1ccc(/C=C/c2ccnc3ccccc23)cc1	nt	0.025µM	0.18µM	nt	nt
Cc1ccc(NC(=O)c2ccc(N/N=C/c3cccc(O)c3)c([N+](=O)[O-])c2)cc1	7.31µM	9.2µM	11.6µM	7.31µM	i
CCN(CC)c1ccc(S(=O)(=O)N2CCOCC2)cc1NC(=O)CSC(=S)N1CCCC1	i	18.4µM	10.3µM	i	?
O=C(Nc1cccc(NC(=O)c2ccc([N+](=O)[O-])o2)c1)c1ccco1	10µM	5.8µM	5.2µM	18µM	-90
CCCCCCCCCCOC(=O)Cn1c(COc2cccc(C)c2)[n+](C)c2ccccc21	?	7.3µM	4.6µM	?	-97
COc1ccc(/C=C/c2nc(S(=O)(=O)c3ccccc3)c(NCCCN(C)C)o2)cc1OC	i	i	i	i	i
Cn1nc(C(C)(C)C)cc1C(=O)NCc1ccc(N2CCCC2=O)cc1	?	3.3µM	2.3µM	?	i
Cc1nc2nc(NC(=O)c3ccc(C(C)(C)C)cc3)[nH]n2c(=O)c1C	nt	i	i	nt	nt
COc1cccc(OC)c1-c1nn2c(-c3cc(-c4ccccc4)n[nH]3)nnc2s1	?	18.4µM	?	?	i
NC(=S)N1OC[C@@H]2COc3ccc4ccccc4c3[C@@H]21	?	18.4µM	18.4µM	?	-93.3
Cc1ccc(CS(=O)(=O)c2ccc(C(=O)N3CCN(c4ccccn4)CC3)cc2[N+](=O)[O-])cc1	?	9.2µM	26µM	?	?
Cc1ccccc1OCc1nc2ccccc2[nH]1	i	23µM	16µM	i	i
Cc1cc(C)c(NC(=O)c2cc(S(=O)(=O)N3CCC4(CC3)OCCO4)ccc2F)c(C)c1	nt	i	?	nt	nt
CCn1c(=O)n(CC)c2cc(N3CCCCC3)c(NC(=O)Nc3cc(Cl)ccc3OC)cc21	nt	23µM	18µM	nt	nt

Source: PubChem
